According to PMC4336329 (PLoS ONE, 2015):
The campaign covered roughly 310,000 compounds. About 14,000 (4.5%) showed an effect of 50% or more. The effect is printed as a negative number. For the sample, strong results were picked, then their nearest neighbours and some compounds at random.

Biological target: human ether-à-go-go-related gene (hERG) potassium channel (human, UniProt Q12809)
Experiment: primary screen, population patch clamp on CHO cells stably expressing hERG; higher = less effect of the substance
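Note: peak tail current of the secondary pulse compared with the same well before compound.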

human ether-à-go-go-related gene (hERG) potassium channel, sequence (Q12809 whole entry, looked up): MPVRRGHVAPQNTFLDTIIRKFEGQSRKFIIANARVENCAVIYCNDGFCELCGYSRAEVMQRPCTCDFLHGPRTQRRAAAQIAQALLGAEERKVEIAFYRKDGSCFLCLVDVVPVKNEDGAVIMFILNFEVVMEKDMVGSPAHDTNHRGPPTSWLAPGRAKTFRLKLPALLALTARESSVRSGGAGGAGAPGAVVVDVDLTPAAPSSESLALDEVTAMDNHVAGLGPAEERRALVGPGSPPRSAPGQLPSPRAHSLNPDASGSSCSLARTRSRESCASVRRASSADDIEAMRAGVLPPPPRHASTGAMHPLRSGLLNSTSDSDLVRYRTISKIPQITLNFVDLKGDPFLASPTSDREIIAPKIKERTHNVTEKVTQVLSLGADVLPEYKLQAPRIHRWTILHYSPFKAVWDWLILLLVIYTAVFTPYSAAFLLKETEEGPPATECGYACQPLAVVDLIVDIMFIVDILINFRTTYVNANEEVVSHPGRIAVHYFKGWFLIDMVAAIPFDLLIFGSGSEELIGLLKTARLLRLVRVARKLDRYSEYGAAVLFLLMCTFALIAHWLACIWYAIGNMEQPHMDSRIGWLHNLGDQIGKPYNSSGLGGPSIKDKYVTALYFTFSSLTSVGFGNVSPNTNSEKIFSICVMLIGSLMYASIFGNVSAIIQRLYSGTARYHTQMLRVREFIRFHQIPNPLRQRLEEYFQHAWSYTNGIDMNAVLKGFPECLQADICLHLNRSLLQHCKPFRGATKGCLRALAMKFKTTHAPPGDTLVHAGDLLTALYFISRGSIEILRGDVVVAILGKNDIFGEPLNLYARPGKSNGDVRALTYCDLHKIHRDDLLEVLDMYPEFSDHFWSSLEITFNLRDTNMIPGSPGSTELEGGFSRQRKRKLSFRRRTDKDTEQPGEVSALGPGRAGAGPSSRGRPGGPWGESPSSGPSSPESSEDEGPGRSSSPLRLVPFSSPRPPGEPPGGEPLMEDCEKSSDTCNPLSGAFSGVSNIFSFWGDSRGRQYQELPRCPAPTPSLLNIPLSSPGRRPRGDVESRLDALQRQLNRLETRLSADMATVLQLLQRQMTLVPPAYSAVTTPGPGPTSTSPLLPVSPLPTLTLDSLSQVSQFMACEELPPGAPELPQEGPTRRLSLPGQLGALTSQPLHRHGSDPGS

Compound	hERG current change (%, negative = inhibition) at 10uM [%]
COc1ccccc1N1CCN(C(=O)CCCn2c(=O)[nH]c3ccsc3c2=O)CC1	4.33
COC(=O)c1cccc(Oc2cccc(Cl)n2)c1	14.7
CCOC(=O)c1sc2ncnc(N3CCN(C)CC3)c2c1C	-24.3
CC(C)CCNC(=O)c1nn(Cc2ccccc2)c(=O)c2ccccc12	5.59
CCC(=O)c1ccc(N2CCN(C(=O)c3ccccc3Br)CC2)c(F)c1	-26.8
CCOC(=O)CSc1ncnc2c1sc1nc(N3CCOCC3)c3c(c12)CCCC3	12.7
O=[N+]([O-])c1ccc(N2CCN(c3ccc(O)cc3)CC2)c(Cl)c1	-3.4
O=C(NN=C1C2CC3CC(C2)CC1C3)c1cccc(S(=O)(=O)N2CCOCC2)c1	0.586
COc1ccccc1/C=N/NC(=O)c1ccc(Cn2nc([N+](=O)[O-])cc2C)cc1	-12.7
CCOc1ccc2nc(N3CCCC(C(=O)NCCCN4C(C)CCCC4C)C3)sc2c1 (stereo not drawn)	-54.7
COc1ccc(CCNC(=O)C2CC3Cn4c(nc5cc(C)c(C)cc54)C3N2C)cc1 (stereo not drawn)	-31.4
CCN(c1cccc(C)c1)C(C(=O)Nc1ccc(OC)cc1)c1cc2c(cc1[N+](=O)[O-])OCO2 (stereo not drawn)	21.1
O=C(COc1ccccc1O)N1CCN(C(=O)c2ccco2)CC1	-24.8
CCC(=NCc1ccccc1)c1c(C(F)(F)F)[nH]n(-c2nc3ccccc3s2)c1=O	12.6
CN1CCN(CCOc2ccc(Cc3ccccc3)cc2)CC1.Cl	-23.4
O=C(Oc1ccnc2cc(Cl)ccc12)N1CCOCC1	-1.74
Cc1ccc(C)c2sc(N)nc12	22.6
CCOC(=O)C1CCN(Cc2cc(=O)oc3cc(C)ccc23)CC1	-47.8
CC(=O)NC(CC(=O)OCC(=O)c1c(N)n(CC(C)C)c(=O)n(C)c1=O)c1ccccc1 (stereo not drawn)	-3.32
COCc1cc(C)nc(OCC(=O)N/N=C/c2ccc(-c3cc([N+](=O)[O-])ccc3Cl)o2)c1C#N	18
CCCCn1c(CN2CCN(C)CC2)nc2ccccc21	-67.1
O=C(N/C(=C/c1ccc(Cl)cc1)c1nc2ccccc2[nH]1)c1ccco1	9.34

Compound	hERG current change (%, negative = inhibition) at 10uM [%]
CCOC(=O)CC1=NN(c2ccccc2)C(=O)/C1=C\c1ccc(N(C)C)cc1	24.6
C/C(=N\NC(=O)c1cccc(Br)c1)c1cccc(NC(=O)c2ccc(C)o2)c1	-6.46
CC(NCC1(N2CCOCC2)CCCCC1)C(=O)N1CCc2ccccc21.O=C(O)C(=O)O (stereo not drawn)	-5.73
N#Cc1ccc2ccn(CC(=O)NCc3ccccc3)c2c1	-1.22
O=C(c1cccc(Cl)c1)N1CCN(c2ccc(N3CCOCC3)nn2)CC1	-34.8
CCN(CC)c1nc(Nc2ccc([N+](=O)[O-])cc2)nc(N(CC)CC)n1	11.1
c1ccc2c(C3=NNC(=NC4CC4)SC3)c[nH]c2c1	-20.1
Cc1cc(C(=O)CSc2cccc[n+]2[O-])c(C)n1-c1ccc(OC(F)F)cc1	-61.9
O=C(NNC(=O)C1COc2ccccc2O1)c1ccccc1 (stereo not drawn)	-1.85
CC12CCC(C(=O)NCc3ccco3)(OC1=O)C2(C)C (stereo not drawn)	2.02
O=C(Nc1ccccc1Oc1cccnc1)C1CCCN(Cc2ccc(F)cc2)C1 (stereo not drawn)	-36.2
Cc1cc(C)cc(NC(=O)C(NCC2CCCO2)c2ccccc2)c1.O=C(O)C(=O)O (stereo not drawn)	-35.5
COC(=O)CCC(=O)N1CCCC(CNS(=O)(=O)c2ccc(OC)cc2)C1 (stereo not drawn)	39.4
COc1ccc(-n2ccnc2SCC(=O)NCc2ccc3c(c2)OCO3)cc1	-7.81
O=c1[nH]c(=O)n(CCC2=CCCCC2)c(O)c1C=NCCN1CCNCC1	-11.7
O=C(Nc1ccc2c(c1)OCO2)Nc1ccc(Br)cn1	3.01
C=CCc1cc(Cl)ccc1OCCNCCCOC.O=C(O)C(=O)O	-37.9
CCOc1ccc(NC(=O)/C=C/c2ccccc2)c([N+](=O)[O-])c1	-5.94
COC(=O)c1ccc(N2CCOCC2)c(NC(=O)c2ccco2)c1	1.95
O=S(=O)(NC1CCCCC1N1CCN(c2ccc(F)cc2)CC1)c1ccccc1 (stereo not drawn)	-7.05
COCC(=O)OCC(=O)N1N=C(c2ccc(Cl)cc2)CC1c1ccco1 (stereo not drawn)	-28.1
N#Cc1nc(-c2ccc([N+](=O)[O-])cc2)oc1N1CCCCC1	14.5

Compound	hERG current change (%, negative = inhibition) at 10uM [%]
CC(=O)N=c1c(C#N)cc2c(=O)n3cccc(C)c3nc2n1Cc1ccco1	-35.3
Cc1cc(CN2CCCC(CO)(Cc3cccc(Cl)c3)C2)n[nH]1 (stereo not drawn)	-43.2
O=c1c(-c2ccccc2)[n+]([O-])c2ccccc2n1O	-9.6
Cc1ccc(N(CCCCN2C(=O)c3ccccc3C2=O)C(=O)c2cccs2)cc1	-67.3
Cc1cc(OCCN2CCCCCC2)ccc1[N+](=O)[O-].O=C(O)C(=O)O	-46.2
O=c1c2[nH]c3ccccc3c2ncn1CCN1CCCCC1	-45.6
COc1cc(C(=O)OCCCN2CCCN(CCCOC(=O)c3cc(OC)c(OC)c(OC)c3)CC2)cc(OC)c1OC.Cl	-67.8
CC1CCCN(C(=O)C2CCN(CCCc3ccccc3)CC2)C1.O=C(O)C(=O)O (stereo not drawn)	-47.5
COc1ccc(Cn2nnnc2C(c2cc3cccc(C)c3[nH]c2=O)N2CCN(C)CC2)cc1 (stereo not drawn)	29.6
N#C/C(=C\C=C\c1ccccc1)C(=O)NCc1ccco1	-3.85
COc1ccc2c(c1)[nH]c1c(=O)n(CCN3CCCC3)cnc12	-46.3
C=CCN(CC=C)C(=O)C(=O)c1ccn(-c2c(C)csc2C(=O)OC)c1	-70.3
COc1ccc2[nH]c3c(c2c1)CCN=C3C	-18.2
COC(=O)c1ccc(NC(=O)CCN2CCN(CCC(=O)Nc3ccc(C(=O)OC)cc3)CC2)cc1	-15.4
Cc1ccc(CN2C3CCCC2CC(NC(=S)NCc2ccccc2)C3)cc1 (stereo not drawn)	-72.4
O=C(CSc1nnnn1C1CC2C=CC1C2)Nc1ccc(C(=O)O)cc1 (stereo not drawn)	-6.04
COc1cc(C(C)=O)ccc1OCC(O)CN1CCN(c2cc(C)cc(C)c2)CC1 (stereo not drawn)	-56.2
CCn1nccc1C(=O)Nc1nc2ccccc2n1CCN1CCCCC1	-39.8
Cc1ccc(C(OC(=O)c2ccco2)C(=O)NC(C)(C)C)cc1 (stereo not drawn)	10.8
COc1cc2c(C(=O)O)c(C)n(C)c2cc1Br	20.3
O=S(=O)(CCc1nc2ccccc2o1)c1ccc2ccccc2c1	7.8
CC(C)(C)n1nnnc1C(c1ccc(F)cc1)N1CCN(Cc2ccc3c(c2)OCO3)CC1 (stereo not drawn)	-37.8

Compound	hERG current change (%, negative = inhibition) at 10uM [%]
O=C(CCc1nc(-c2ccccc2Cl)no1)NC1CCCCC1	10.6
C=CCOC(=O)C1=C[C@@H](c2cn(C(C)=O)c3ccccc23)C[C@@H](OCc2ccc(CO)cc2)O1	-93.5
Cc1cc(Cl)ccc1NC(=O)CSc1nnc(-c2ccncc2)n1Cc1ccco1	-52.8
Nc1nnc(SCC(=O)Nc2ccccc2N2CCOCC2)s1	3.88
CC(=O)Nc1sc2c(c1C(=O)N1CCOCC1)CCCCC2	17.9
Cc1ccc(OC(=O)c2cccc(S(=O)(=O)N3CCN(C)CC3)c2)c(Br)c1	-19.5
CC(=O)c1ccc(N2CCN(S(=O)(=O)c3csc(C(N)=O)c3)CC2)cc1	-26.1
O=C1CC2(CCN(C(=O)c3cccc(F)c3)CC2)Oc2ccccc21	-75.1
O=C(OCCCOC(=O)c1ccc(O)cc1)c1ccc(O)cc1	-17.3
CN1C[C@H](CNC(=O)OCc2ccccc2)C[C@@H]2c3cccc4c3c(cn4C)C[C@H]21	-61.9
Cc1nc2ncnn2c(N2CCN(C(=O)c3cccc(F)c3)CC2)c1C	-49.3
Cc1cccc(NC(=O)N2CCN(Cc3ccc(Cl)cc3)CC2)c1	-50.7
Cc1ccc(N2CC(NS(=O)(=O)c3cc(F)ccc3F)CC2=O)cc1C (stereo not drawn)	-6.74
Cc1cccc(NC(=O)[C@@H](NC(=O)[C@@H]2Cc3ccccc3CN2)C(C)C)c1	-62.4
Cn1c(SC/C=C/c2ccccc2)nnc1-c1ccco1	-27.1
CCc1ccc(NC(=O)CSc2nc3ccccc3c(=O)n2CCN2CCOCC2)cc1	-67.6
CC(NCC#Cc1ccccc1)C(O)c1ccccc1.Cl (stereo not drawn)	-1.67
COc1ccc(-c2ccc(C#N)c(SCC(=O)Nc3sc4c(c3C#N)CCC4)n2)cc1OC	10.3
c1ccc2c(CNC3CCCCCC3)c[nH]c2c1	-20.8
COc1cc2c(=O)n(Cc3ccco3)c(=O)n(CC(=O)c3ccc(Br)cc3)c2cc1OC	-3.02
COc1ccc(S(=O)(=O)n2nc(OC(=O)c3cccs3)cc2N)cc1	-3.07
